Bioassay records (PubChem)
CHRM1 agonist: agonists of human M1 muscarinic receptor; P11229; CHO-K1 hM1, Fluo-8 calcium fluorescence, agonist mode; 0% DMSO, 100% acetylcholine EC100; activation, % at 3 µM; 360,000 tested, 0.33% active; AID 588814;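 active = activation above the run's mean compound activation plus 3 SD, cut at about 16% in these data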;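 note: peak over basal fluorescence ratio within a 140 s kinetic read after compound addition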
Target sequence (P11229 whole entry, looked up): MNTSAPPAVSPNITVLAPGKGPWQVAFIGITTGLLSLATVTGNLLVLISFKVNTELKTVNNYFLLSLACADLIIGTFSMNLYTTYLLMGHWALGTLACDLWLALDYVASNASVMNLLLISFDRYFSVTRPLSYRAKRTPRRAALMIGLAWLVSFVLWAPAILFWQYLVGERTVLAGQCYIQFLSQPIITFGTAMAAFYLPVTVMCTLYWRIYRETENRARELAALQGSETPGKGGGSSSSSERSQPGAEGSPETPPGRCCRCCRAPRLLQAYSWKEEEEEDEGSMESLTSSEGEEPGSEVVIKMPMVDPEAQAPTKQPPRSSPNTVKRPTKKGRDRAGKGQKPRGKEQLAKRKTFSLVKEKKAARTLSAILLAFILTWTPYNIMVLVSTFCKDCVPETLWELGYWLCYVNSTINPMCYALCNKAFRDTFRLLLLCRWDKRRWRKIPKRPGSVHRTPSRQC
M1 antag: blocks human M1 muscarinic receptor; P11229; CHO-K1 hM1, Fluo-8 calcium fluorescence, ACh EC80 antagonist; inhibition, % at 3 µM; 360,000 tested, 1.3% active; AID 588852;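 active = percent inhibition above its own plate's cutoff, namely the mean of that plate's compound wells plus 3 SD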;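 note: peak over basal fluorescence ratio during 140 s after agonist addition; 0% = ACh EC80 plus DMSO and 100% = DMSO alone without agonist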
M1 PAM parental: M1 PAM counterscreen hit in parental CHO-K1 cells; activation, % at 3 µM; ATP EC20, Fluo-8 calcium fluorescence; 0% at ATP EC20, 100% at ATP max; AID 602247; 360,000 tested, 0.02% active;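 active = activation above the run cutoff, the mean activation of all test compounds plus 3 SD, cut at about 40% in these data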;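 note: peak over basal fluorescence ratio in a 140 s read after ATP addition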
CHO-K1 Ca antag: nonselective inhibitor or artifact in parental CHO-K1 cells | ATP-induced calcium, Fluo-8 fluorescence | inhibition, % at 3 µM | 360,000 tested, 0.6% active | AID 602250;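 active = inhibition above a per-plate cutoff, the plate's mean sample inhibition plus 3 SD, cut at about 24% in these data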;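 note: 0% = DMSO plus EC80 ATP and 100% = DMSO alone without ATP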
CHRM1 PAM: human CHRM1 positive allosteric modulation; P11229; activation, % at 3 µM; 360,000 tested, 0.088% active; AID 588819; CHO-K1 hM1, Fluo-8 calcium fluorescence, ACh EC20; 0% = ACh EC20, 100% = maximal ACh; in the data active = activation above about 19%, passing the limit was not always enough
M1 ag parental: counter-screen for M1 agonists: effect in parental CHO-K1 cells; Fluo-8 calcium fluorescence; scaled to maximal ATP response, vehicle zero; 360,000 tested, 0.48% active; AID 602248; activation, % at 3 µM; in the data active = activation above about 15%;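 note: untransfected CHO-K1 host cells lacking M1 receptor as counterscreen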
Starred values were filed as active, the others as inactive. In the library only some 2.3% were active in any assay of this set; here they are far more common.

SMILES	CHRM1 agonist	M1 antag	M1 PAM parental	CHO-K1 Ca antag	CHRM1 PAM	M1 ag parental
O=S(=O)(Nc1cccc(F)c1)c1cccc2nsnc12	-9	-5	17	-8	7	4
O=S(=O)(c1ccccc1F)N1CCC(Oc2ccc(-n3cnnn3)cc2)CC1	6	21	-3	-1	-13	22*
CC1CCC(NC(=O)COc2ccc(C(=O)c3ccccc3)cc2)CC1 (centres undefined)	-2	-17	-1	4	10	2
O=C(Nc1ccc2c(c1)OCO2)c1ccc2sc([C@@H]3O[C@H](CO)[C@@H](O)[C@H]3O)nc2c1	-2	-9	4	0	3	0
COc1c(Cl)c(=O)oc2ccc(Cl)cc12	-6	-13	16	-17	7	0
COc1ccccc1CNS(=O)(=O)c1ccc2c(c1)CC(C)N2C(=O)C1CC1 (centres undefined)	3	3	5	-15	-8	15
O=C(O)CC(c1ccc(Cl)cc1)N1Cc2ccccc2C1=O (centres undefined)	-2	6	-5	1	1	0
CN1CCN(S(=O)(=O)c2ccc(NC(=O)Nc3cccc(Cl)c3)cc2)CC1	-3	13	18	12	7	4
COc1cc(C(C)=O)ccc1OCC(=O)Nc1ccc(C)c(S(=O)(=O)N2CCCCCC2)c1	0	37*	-16	8	-23	16*
N#Cc1ccsc1NC(=O)CCc1ccccc1	-2	-6	16	-10	7	1
COc1ccc(CNCCC(c2ccccc2)c2ccc3c(c2)OCO3)cc1 (centres undefined)	-2	23	4	-6	-18	28*
O=C(c1ccccc1)c1sc(N2CCOCC2)nc1-c1ccccc1	-10	7	4	10	-9	3
Cc1cccc(C)c1NC(=O)CN(Cc1ccccc1)Cc1ccccc1	18*	-24	15	-9	2	6
CCC1Oc2ccc(C)cc2N(CC(=O)N(Cc2ccc(C)o2)C2CC(C)(C)NC(C)(C)C2)C1=O (centres undefined)	-2	29*	16	-7	-10	1
CCOC(=O)N1CCC(NC(=O)c2cc(C(=O)Nc3ccc(OCC)cc3)ccc2CO)CC1	-3	-4	10	-9	3	0
CC(=O)O[C@H]1[C@@H](O)[C@H](O)[C@H](Oc2c(O)c(C)c3c4c2[C@@H](C)CC[C@@H]4[C@@H](C)C[C@H]3C=C(C)C)O[C@H]1C	1	2	-2	-11	1	0
CS(=O)(=O)N1CCN(C(=O)c2cc(-c3ccncc3)nc3ccc(Cl)cc23)CC1	3	31*	3	5	-14	5
CCCCn1c(N)c(N(CCOC)C(=O)c2ccc3c(c2)C(=O)N(c2ccccc2C)C3=O)c(=O)[nH]c1=O	-2	33*	-10	7	-1	0
S=c1[nH]nc(CN2CCCCC2)n1Cc1ccccc1	-7	43*	9	-5	-24	0
CCOCCn1c(=O)c2c(nc3n2CCCN3CCc2ccccc2)n(C)c1=O	-1	-9	16	-10	5	2
CCOC(=O)CN1CC(C)(C)N(CC(=O)OCC)CC1(C)C	-2	8	-3	7	-6	0
COC(=O)c1cc2c(C)c(C)c3ccccn3c-2c1C(=O)OC	-3	-5	10	0	5	1
CCCCCCOC(=O)C[N+](C)(C)CCOC1CC2CCC1(C)C2(C)C (centres undefined)	-3	-5	3	-2	10	0
CCn1nc(C(=O)N2CCN(Cc3nc4ccccc4s3)CC2)c2ccccc2c1=O	-2	38*	-20	10	-17	7
COc1ccc(C(=O)Nc2ccccc2C(=O)NCc2ccco2)cc1OC	1	20*	16	3	-12	4
CCN1CCN(S(=O)(=O)c2ccc(OC)c(NC(=O)c3ccccc3F)c2)CC1	-7	-10	14	-5	8	0
O=C(NCCc1nc2ccccc2[nH]1)c1ccc(Cl)c([N+](=O)[O-])c1	-8	29*	19	9	-27	3
COCC1CCCCN1C(=O)c1cc(COc2ccc3ncccc3c2)on1 (centres undefined)	6	55*	-24	33*	-16	20*
CCCN1C=CC(=CC=C(C#N)C#N)C=C1	10	11	-22	24*	-1	15
